Measured values reported in PubChem BioAssay (NCATS).
Values joined by “and” are separate entries in the source; they are usually repeats but may differ in a detail not shown here. Identical values can stand only once. Inconclusive results are not listed. Active and inactive are the calls of the source. Unless noted, calls come from the whole dose curve; as a rule, active = well fitted curve in either direction with a large enough effect (not every such curve was filed as active); inconclusive = small, poorly fitted or top-dose-only effect, or another doubt; inactive = flat fitted curve, though single readings scatter.

Columns and labels:
[1] = target: Lysosomal acid glucosylceramidase (Homo sapiens) (UniProt P04062); assay: Glucocerebrosidase-p2 (AID 348; in the data active = potency below about 10 µM; note: potency is the fitted concentration of half-maximal effect); conditions: purified GBA, blue fluorogenic substrate, 40 min
Method in brief: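 Compounds titrated from 0.6 nM upwards against 0.2 nM enzyme in pH 5.9 citric acid/KH2PO4, taurocholate, tween-20; blue fluorogenic substrate 80 uM, 40 min room temperature, stopped and read Ex 365/Em 440 for AC50.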

[2] = AP1 Signaling Pathway (AID 357); conditions: ME-180 AP-1-bla reporter, EGF-induced, beta-lactamase ratio, 5 h; at 7.69 µM (top of the series) unless noted;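 note: ME-180 reporter cells stimulated with EGF at its EC50 level; % is set by controls: 0 for no effect and ±100 for the full control effect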
Method in brief: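 Read-out was the 460nm/530nm emission ratio (excitation 405nm) after CCF4 loading for 2.5 hours at room temperature. Cells carried an AP-1-driven beta-lactamase reporter, were stimulated with EC50 EGF plus compound for 5 hours, and AC50 values came from titrations.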

[3] = target: Cytochrome P450 1A2 (Homo sapiens) (UniProt P05177); assay: p450-cyp1a2 (AID 410; calls by dose curve;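 note: -100% = full effect of reference inhibitor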); conditions: recombinant CYP1A2, luciferin-ME demethylation, luminescence; series mostly up to 11.4 µM
Method in brief: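 20nM CYP1A2 with 100uM Luciferin-ME (at Km) in 100mM KPO4; compound preincubated 10 min, NADPH regeneration added, 60 min at room temperature. Luciferin quantified by luminescence after detection reagent; normalized to 57 uM furafylline.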

[4] = NFAT Signaling Pathway (AID 444); conditions: Jurkat NFAT-bla M1, carbachol, beta-lactamase ratio, 5 h; at 7.69 µM (top of the series) unless noted;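 note: carbachol stimulus at about its EC50 of 1 µM final; % is set by controls: 0 for no effect and ±100 for the full control effect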
Method in brief: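 Read-out: CCF4 FRET ratio (460 nm/530 nm) after 1 h RT dye loading, used for %activity and AC50 from titration series. Cells: Jurkat NFAT-β-lactamase/M1 line, treated with compound plus 1 uM carbachol for 5 h, 37 °C.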

[5] = Stat Signaling Pathway (AID 446); conditions: ME-180 SIE beta-lactamase reporter, IL-6 stimulated, 5 h; at 7.69 µM (top of the series) unless noted;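 note: ME-180 cervical cancer cells given 40 pM IL-6 alongside compound; SIE-controlled beta-lactamase reporter measured as 460/530 nm FRET emission ratio; % is set by controls: 0 for no effect and ±100 for the full control effect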
Method in brief: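 ME-180 SIE-bla cells; overnight plating; cpd + IL-6 40 pM, 5 h, 37 C; LiveBLAzer 2.5 h RT; 460/530 nm emission ratio. Normalized to 300 pM IL-6 and 125 nM JAK inhibitor controls.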

[6] = target: Glucocorticoid receptor (Homo sapiens) (UniProt P04150); assay: GR-GFP Redistribution (AID 450;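 active = compounds whose dose series gives a full or clear partial fitted curve of increased nuclear translocation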; note: potency is the fitted concentration of half-maximal effect); conditions: U2OS GR-GFP nuclear translocation, laser cytometry, 2 h
[7] = target: Glucocorticoid receptor (Homo sapiens) (UniProt P04150); assay: GR-EFC Redistribution (AID 451; calls by dose curve; note: potency is the fitted concentration of half-maximal effect); conditions: CHO-K1 GR-EFC translocation, beta-gal luminescence, 2 h
Method in brief: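 Translocation of GR-ED fusion to nuclear EA restores b-gal, read by luminescence after 1 h room-temperature detection. Engineered CHO-K1 biosensor cells, 1,000/well, exposed 2 h at 37 C to titrations up to 46 uM final.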

[8] = target: Mitogen-activated protein kinase 10 (Mus musculus) (UniProt Q61831); assay: JNK3 AlphaScreen Assay (AID 530); conditions: JNK3 lysate, c-Jun phosphorylation; series mostly up to 11.4 µM;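 note: kinase came from lysate of stimulated human HepG2 cells; signal reports phosphorylation of biotinylated GST-cJun 1-79 at Ser73 with 10 µM ATP; % is set by controls: 0 for no effect and ±100 for the full control effect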
Method in brief: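 Compound titrations were preincubated 15 minutes at room temperature with substrate, antibody and pre-activated JNK3-containing HepG2 lysate. Reactions were started with 10 uM ATP and stopped with EDTA-containing bead buffer for AlphaScreen detection.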

[9] = target: 3',5'-cyclic-AMP phosphodiesterase 4B (Homo sapiens) (UniProt Q07343); assay: qHTS Assay for Inhibitors of PDE-IV (AID 607; active = well fitted activation curve with a large enough effect in the main read-out, with a control signal flat, not every such curve was filed as active; note: % of control where 0% means no effect); conditions: HEK293 ACTOne CNG channel cells, membrane potential fluorescence; series mostly up to 22.9 µM
Method in brief: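 ACTOne HEK293 cells carry a modified cAMP-gated CNG channel and express endogenous PDE4; plated 1000 cells/well, compounds up to 22.9 uM final. Membrane-potential dye fluorescence (ex 535/em 590) was read; parental cells received 10 uM forskolin + 100 uM RO 20-1724.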

Cytochrome P450 1A2 (Homo sapiens), sequence (P05177 whole entry, looked up): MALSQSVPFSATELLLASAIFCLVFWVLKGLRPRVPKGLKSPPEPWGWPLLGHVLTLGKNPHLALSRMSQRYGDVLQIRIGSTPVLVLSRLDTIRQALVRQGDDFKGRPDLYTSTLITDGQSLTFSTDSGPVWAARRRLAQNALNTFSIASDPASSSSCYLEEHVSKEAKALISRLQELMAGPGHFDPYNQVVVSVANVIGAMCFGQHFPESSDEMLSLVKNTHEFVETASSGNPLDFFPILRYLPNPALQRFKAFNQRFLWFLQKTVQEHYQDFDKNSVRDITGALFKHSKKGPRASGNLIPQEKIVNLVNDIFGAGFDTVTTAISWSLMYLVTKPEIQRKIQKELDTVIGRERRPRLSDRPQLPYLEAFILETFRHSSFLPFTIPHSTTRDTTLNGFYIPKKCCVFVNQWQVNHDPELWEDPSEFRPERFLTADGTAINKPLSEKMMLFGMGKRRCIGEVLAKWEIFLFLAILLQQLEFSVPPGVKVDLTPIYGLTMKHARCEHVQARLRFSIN
Lysosomal acid glucosylceramidase (Homo sapiens), sequence (P04062 whole entry, looked up): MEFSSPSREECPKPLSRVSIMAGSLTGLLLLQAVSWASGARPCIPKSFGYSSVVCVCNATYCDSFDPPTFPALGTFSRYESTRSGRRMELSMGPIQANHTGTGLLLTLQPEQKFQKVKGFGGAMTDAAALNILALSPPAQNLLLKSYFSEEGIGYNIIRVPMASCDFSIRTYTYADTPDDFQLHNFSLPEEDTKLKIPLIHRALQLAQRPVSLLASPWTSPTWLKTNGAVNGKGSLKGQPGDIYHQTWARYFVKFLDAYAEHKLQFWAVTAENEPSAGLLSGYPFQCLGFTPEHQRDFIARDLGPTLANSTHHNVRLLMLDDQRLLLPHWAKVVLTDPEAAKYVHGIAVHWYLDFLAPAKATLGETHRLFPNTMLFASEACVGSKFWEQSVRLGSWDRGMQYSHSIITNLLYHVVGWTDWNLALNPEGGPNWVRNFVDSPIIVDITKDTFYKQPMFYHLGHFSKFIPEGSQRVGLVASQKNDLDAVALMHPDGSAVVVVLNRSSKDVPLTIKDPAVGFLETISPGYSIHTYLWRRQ
3',5'-cyclic-AMP phosphodiesterase 4B (Homo sapiens), sequence (Q07343 whole entry, looked up): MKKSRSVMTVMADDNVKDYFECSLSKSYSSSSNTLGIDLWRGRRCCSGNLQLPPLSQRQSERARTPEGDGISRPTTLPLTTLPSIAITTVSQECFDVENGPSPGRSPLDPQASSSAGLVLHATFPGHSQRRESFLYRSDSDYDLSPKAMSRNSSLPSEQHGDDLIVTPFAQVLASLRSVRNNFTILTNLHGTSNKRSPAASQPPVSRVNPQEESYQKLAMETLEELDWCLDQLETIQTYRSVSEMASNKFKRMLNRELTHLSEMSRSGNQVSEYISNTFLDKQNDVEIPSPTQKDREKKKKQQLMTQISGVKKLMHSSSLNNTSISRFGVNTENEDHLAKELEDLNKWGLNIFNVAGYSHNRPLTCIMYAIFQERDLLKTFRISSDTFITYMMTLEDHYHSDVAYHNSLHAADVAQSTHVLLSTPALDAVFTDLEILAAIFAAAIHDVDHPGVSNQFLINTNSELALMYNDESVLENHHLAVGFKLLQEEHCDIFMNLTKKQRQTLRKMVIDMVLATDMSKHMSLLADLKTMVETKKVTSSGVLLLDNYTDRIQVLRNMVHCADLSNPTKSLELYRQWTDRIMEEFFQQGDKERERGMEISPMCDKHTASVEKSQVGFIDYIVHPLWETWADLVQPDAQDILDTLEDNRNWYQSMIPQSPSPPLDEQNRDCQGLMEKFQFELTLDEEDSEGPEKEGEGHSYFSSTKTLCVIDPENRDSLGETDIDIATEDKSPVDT
Glucocorticoid receptor (Homo sapiens), sequence (P04150 whole entry, looked up, the tested form may be a part): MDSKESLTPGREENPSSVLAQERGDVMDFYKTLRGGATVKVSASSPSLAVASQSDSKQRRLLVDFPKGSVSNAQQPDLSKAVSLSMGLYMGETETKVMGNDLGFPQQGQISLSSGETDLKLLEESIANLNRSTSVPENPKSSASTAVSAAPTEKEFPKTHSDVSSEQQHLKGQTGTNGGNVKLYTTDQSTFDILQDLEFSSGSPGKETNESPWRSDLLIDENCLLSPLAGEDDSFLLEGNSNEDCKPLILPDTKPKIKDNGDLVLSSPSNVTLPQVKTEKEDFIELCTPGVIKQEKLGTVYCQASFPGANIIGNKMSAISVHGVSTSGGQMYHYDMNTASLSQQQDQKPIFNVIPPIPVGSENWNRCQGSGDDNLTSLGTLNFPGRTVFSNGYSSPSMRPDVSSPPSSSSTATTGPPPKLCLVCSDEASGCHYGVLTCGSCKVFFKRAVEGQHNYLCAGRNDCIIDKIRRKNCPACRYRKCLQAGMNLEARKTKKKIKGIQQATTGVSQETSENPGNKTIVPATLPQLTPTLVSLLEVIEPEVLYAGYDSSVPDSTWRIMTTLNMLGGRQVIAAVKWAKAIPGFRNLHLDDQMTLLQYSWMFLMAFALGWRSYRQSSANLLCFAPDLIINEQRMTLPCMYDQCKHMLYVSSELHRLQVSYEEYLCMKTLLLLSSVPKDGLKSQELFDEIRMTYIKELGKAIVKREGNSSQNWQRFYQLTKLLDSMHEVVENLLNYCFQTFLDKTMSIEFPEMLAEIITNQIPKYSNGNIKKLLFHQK

O=C(O)c1ccccc1CN1CCC[C@@H](C(=O)O)C1
inactive: Potency [1] > 11.4 µM | activity change, negative = inhibition [2] -3.95% | Potency [3] | activity change, negative = inhibition [4] 12.7% | activity, negative = inhibition [5] 8.09% | Potency [6] > 46 µM | Potency [7] > 9.22 µM | Potency [8] | Potency [9]

COc1ccc(-c2nc(N)c3ncn([C@H]4O[C@@H](CO)[C@@H](O)[C@@H]4O)c3n2)cc1
inactive: Potency [1] > 11.4 µM | activity change, negative = inhibition [2] -12.4% | activity change, negative = inhibition [3] -13% [at 2.29 µM] | activity change, negative = inhibition [4] 0.656% | activity, negative = inhibition [5] 3.98% | Potency [6] > 46 µM | Potency [7] > 9.22 µM | Potency [8] | Potency [9]

C[C@@H](CS(=O)(=O)Cc1ccccc1)C(N)=O
inactive: Potency [1] > 11.4 µM | activity change, negative = inhibition [2] 8.67% | Potency [3] | activity change, negative = inhibition [4] 5.68% | activity, negative = inhibition [5] 3.43% | Potency [6] > 46 µM | Potency [7] > 9.22 µM | Potency [8] | Potency [9]

O=S(=O)(C[C@H](O)C(Cl)(Cl)Cl)NNc1ccccc1
inactive: Potency [1] > 11.4 µM | activity change, negative = inhibition [2] -0.0496% | activity change, negative = inhibition [3] 0.8% [at 2.29 µM] | activity change, negative = inhibition [4] 2.68% | activity, negative = inhibition [5] 5.12% | Potency [6] > 46 µM | Potency [7] > 9.22 µM | Potency [8] | Potency [9]

NN(CC(=O)O)CC(=O)O
inactive: Potency [1] > 11.4 µM | activity change, negative = inhibition [2] -2.45% | Potency [3] | activity change, negative = inhibition [4] -1.35% | activity, negative = inhibition [5] -0.699% | Potency [6] > 46 µM | Potency [7] > 9.22 µM | Potency [8] | Potency [9]

Cn1cnc([N+](=O)[O-])c1[Se]c1nc(N)nc2c1ncn2[C@@H]1O[C@@H](CO)[C@H](O)[C@@H]1O
inactive: Potency [1] > 11.4 µM | activity change, negative = inhibition [2] 4.67% | activity change, negative = inhibition [3] -12.8% [at 2.29 µM] | activity change, negative = inhibition [4] 8.52% | activity, negative = inhibition [5] 10.6% | Potency [6] > 46 µM | Potency [7] > 9.22 µM | Potency [8] | Potency [9]

C/C(CC/C(C)=N/O)=N/O
inactive: Potency [1] > 11.4 µM | activity change, negative = inhibition [2] 4.13% | activity change, negative = inhibition [3] -12.6% [at 2.29 µM] | activity change, negative = inhibition [4] 2.59% | activity, negative = inhibition [5] -4.99% | Potency [6] > 46 µM | Potency [7] > 9.22 µM | Potency [8] | Potency [9]

O=C(O)CNCCc1ccccc1
inactive: Potency [1] > 11.4 µM | activity change, negative = inhibition [2] 7.75% | Potency [3] | activity change, negative = inhibition [4] -3.02% | activity, negative = inhibition [5] 4.05% | Potency [6] > 46 µM | Potency [7] > 9.22 µM | Potency [8] | Potency [9]

Cc1ccc(N2CCN(CCC(=O)O)CC2)cc1
inactive: Potency [1] > 11.4 µM | activity change, negative = inhibition [2] 4.25% | Potency [3] | activity change, negative = inhibition [4] 2.05% | activity, negative = inhibition [5] 2.74% | Potency [6] > 46 µM | Potency [7] > 9.22 µM | Potency [8] | Potency [9]

O=C(O)C1=C/C(=C(/c2ccccc2)c2cc(C(=O)O)c(O)c3ccccc23)c2ccccc2C1=O
inactive: Potency [1] > 11.4 µM | activity change, negative = inhibition [2] 1.91% and 8.74% | Potency [3] | activity change, negative = inhibition [4] 12% and -21.2% | activity, negative = inhibition [5] 2.38% and 8.71% | Potency [6] > 46 µM | Potency [7] > 9.22 µM | Potency [8] | Potency [9]

O=C(O)[C@@H]1CS[C@@]2(CCCN(Cc3ccccc3)C2)N1
inactive: Potency [1] > 11.4 µM | activity change, negative = inhibition [2] 8.03% | activity change, negative = inhibition [3] -12% [at 2.29 µM] | activity change, negative = inhibition [4] 18.2% | activity, negative = inhibition [5] 2.47% | Potency [6] > 46 µM | Potency [7] > 9.22 µM | Potency [8] | Potency [9]

C[C@@H](CSC(=N)N)C(N)=O
inactive: Potency [1] > 11.4 µM | activity change, negative = inhibition [2] -3.05% | activity change, negative = inhibition [3] -6.6% [at 2.29 µM] | activity change, negative = inhibition [4] 13.8% | activity, negative = inhibition [5] 9.57% | Potency [6] > 46 µM | Potency [7] > 9.22 µM | Potency [8] | Potency [9]

COc1ccc(CN[C@H](C)C(=O)O)cc1
inactive: Potency [1] > 11.4 µM | activity change, negative = inhibition [2] -9.23% | Potency [3] | activity change, negative = inhibition [4] -12% | activity, negative = inhibition [5] 2.1% | Potency [6] > 46 µM | Potency [7] > 9.22 µM | Potency [8] | Potency [9]

CC1CCC(O)([C@](C)(C(=O)O)c2ccccc2)CC1 (stereo not given in full)
inactive: Potency [1] > 11.4 µM | activity change, negative = inhibition [2] -5.12% | Potency [3] | activity change, negative = inhibition [4] -26.7% | activity, negative = inhibition [5] -1.34% | Potency [6] > 46 µM | Potency [7] > 9.22 µM | Potency [8] | Potency [9]

CC(C)(C[C@@]1(C)NC(=O)NC1=O)OCc1ccccc1
inactive: Potency [1] > 11.4 µM | activity change, negative = inhibition [2] -2.92% | activity change, negative = inhibition [3] -12.1% [at 2.29 µM] | activity change, negative = inhibition [4] -0.038% | activity, negative = inhibition [5] 0.608% | Potency [6] > 46 µM | Potency [7] > 9.22 µM | Potency [8] | Potency [9]
